According to the supplement of paper PMC12645437, “Orthogonal IMiD-Degron Pairs Induce Selective Protein Degradation in Cells” (ACS Chemical Biology, 2025):
Whole data set: some 8,300 sequences, median “log2 fold change of degron read counts, EGFP-low vs EGFP+ sorted cells (limma voom), compound-induced degradation” near -1.1, cut for the highest 2% near 3.2. The full list was thinned out, with the highest values kept by preference.

T1: CRBN, Q96SW2
T1 chain: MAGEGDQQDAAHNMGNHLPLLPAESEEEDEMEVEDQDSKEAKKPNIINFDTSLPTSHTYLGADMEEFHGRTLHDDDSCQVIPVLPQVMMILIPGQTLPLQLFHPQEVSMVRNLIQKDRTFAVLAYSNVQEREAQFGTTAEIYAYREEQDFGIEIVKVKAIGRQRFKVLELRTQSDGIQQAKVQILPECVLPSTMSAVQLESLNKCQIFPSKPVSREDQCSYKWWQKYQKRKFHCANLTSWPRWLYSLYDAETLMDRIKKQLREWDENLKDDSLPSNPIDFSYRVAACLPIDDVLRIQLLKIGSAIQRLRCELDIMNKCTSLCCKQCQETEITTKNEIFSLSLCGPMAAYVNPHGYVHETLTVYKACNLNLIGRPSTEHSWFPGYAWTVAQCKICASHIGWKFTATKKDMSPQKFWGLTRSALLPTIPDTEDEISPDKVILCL


Molecular target: T1, CRBN, Q96SW2
Assay: log2 fold change of degron read counts, EGFP-low vs EGFP+ sorted cells (limma voom), compound-induced degradation; higher = more compound-induced degradation of the degron-EGFP fusion; degrons are variants of IKZF1/3 zinc finger 2; compound dose not given here
Conditions: Jurkat, 18 h
[1] = compound: compound 19 (5-tert-butyl-thalidomide)
[2] = compound: compound 22 (5-morpholino-thalidomide)
[3] = compound: compound 33 (diphenyl IMiD analogue)
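Note: pooled lentiviral library of zinc finger degron-EGFP fusions in mCherry-positive Jurkat cells, FACS-sorted after compound exposure, with degron abundance counted by next-generation sequencing.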

| Sequence | log2 fold change of degron read counts [1] | log2 fold change of degron read counts [2] | log2 fold change of degron read counts [3] | log2 fold change of degron read counts (compound: thalidomide) |
| --- | --- | --- | --- | --- |
| LTCPICGFNCTQKGNLLRHIKL [46L_47T_49P_50I_52G_53F_54N_55C_67L_, Q9UKT9] | -0.006 | 2.04 | 2.24 | 2.86 |
| FSCEICGHYFTQKGNLLRHIKL [46F_47S_49E_50I_52G_53H_54Y_55F_67L_, Q9UKT9] | -2.13 | -2.82 | -2.44 | -2.99 |
| FLCEICGHLFTQKGNLLRHIKL [46F_47L_49E_50I_52G_53H_54L_55F_67L_, Q9UKT9] | -3.49 | -2.55 | -2.84 | -2.4 |
| FMCEICGRDFTQKGNLLRHIKL [46F_47M_49E_50I_52G_53R_54D_55F_67L_, Q9UKT9] | -4.1 | -3.78 | -2.1 | -2.87 |
| FECNVCGANFTQKGNLLRHIKL [46F_47E_49N_50V_52G_53A_54N_55F_67L_, Q9UKT9] | -2.58 | -1.81 | 0.845 | 0.642 |
| FICPVCGANFTQKGNLLRHIKL [46F_47I_49P_50V_52G_53A_54N_55F_67L_, Q9UKT9] | -1.07 | 2.83 | 1.95 | 2.35 |
| FRCPVCGANFTQKGNLLRHIKL [46F_47R_49P_50V_52G_53A_54N_55F_67L_, Q9UKT9] | -0.729 | -0.0361 | 1.6 | 1.18 |
| FFCPVCGANFTQKGNLLRHIKL [46F_47F_49P_50V_52G_53A_54N_55F_67L_, Q9UKT9] | 2.53 | 3.51 | 1.89 | 1.22 |
| FVCDVCGANFTQKGNLLRHIKL [46F_47V_49D_50V_52G_53A_54N_55F_67L_, Q9UKT9] | -1.78 | 0.744 | 0.282 | 0.237 |
| FWCDVCGANFTQKGNLLRHIKL [46F_47W_49D_50V_52G_53A_54N_55F_67L_, Q9UKT9] | 1.91 | 3.89 | 0.9 | -0.759 |
| FWCNVCGANFTQKGNLLRHIKL [46F_47W_49N_50V_52G_53A_54N_55F_67L_, Q9UKT9] | 1.2 | 3.53 | 1.36 | -0.0957 |
| FECDVCGANFTQKGNLLRHIKL [46F_47E_49D_50V_52G_53A_54N_55F_67L_, Q9UKT9] | -1.89 | -2.52 | 0.03 | -0.264 |
| FYCNVCGANFTQKGNLLRHIKL [46F_47Y_49N_50V_52G_53A_54N_55F_67L_, Q9UKT9] | 0.97 | 2.35 | 0.921 | -0.663 |
| FSCEICGHWFTQKGNLLRHIKL [46F_47S_49E_50I_52G_53H_54W_55F_67L_, Q9UKT9] | -2.92 | -3.14 | -2.71 | -2.77 |
| FRCNICGAMFTQKGNLLRHIKL [46F_47R_49N_50I_52G_53A_54M_55F_67L_, Q9UKT9] | -1.41 | -1.24 | -0.539 | -0.171 |
| FKCPICGHGFTQKGNLLRHIKL [46F_47K_49P_50I_52G_53H_54G_55F_67L_, Q9UKT9] | -2.34 | -2.29 | -2.14 | -1.69 |
| FYCPVCGAKFTQKGNLLRHIKL [46F_47Y_49P_50V_52G_53A_54K_55F_67L_, Q9UKT9] | 2.58 | 2.82 | 1.14 | 0.354 |
| FSCEVCGAHFTQKGNLLRHIKL [46F_47S_49E_50V_52G_53A_54H_55F_67L_, Q9UKT9] | 2.19 | 0.401 | 0.505 | 0.0402 |
